Most compounds without a hit are left out; they make up all but 3% or so of the library.
Shn3 3UTR inh: Schnurri-3 reporter inhibition in Clone20 osteoblasts; 360,000 tested, 0.52% active; Clone20 osteoblast Shn3 3'UTR firefly luciferase, 24 h; AID 588674; inhibition, % at 12.5 µM;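 active means mean inhibition of at least 75% with every replicate also reaching 75%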
PAX8 inh HTS: PAX8 transcriptional activity inhibition; RMG-I TPO-luciferase reporter, SteadyGlo, 24 h; inhibition, % at 12.6 µM; 360,000 tested, 1.2% active;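 active means mean replicate inhibition at least 60% with every replicate also reaching 60%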;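 further: luciferase light reporting Pax8 driven TPO promoter activity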
TRPM1 prom inh: reduces MITF-dependent TRPM1 promoter luciferase signal; SK-MEL-5 TRPM1 promoter luciferase, 24 h; inhibition, % at 12.5 µM; 330,000 tested, 0.83% active;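 active means mean inhibition across replicates of 60% or more, whatever share of single replicates reaches that level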
ABHD5-PLIN5 inh: blocks binding of human ABHD5 to perilipin-5 | AID 602281 | 360,000 tested, 0.78% active | Split G. princeps luciferase complementation, luminescence, 4 h | inhibition, % at 4 µM | Q00G26+Q8WTS1;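 active means inhibition above the mean inhibition across every tested compound plus 3 SD, cut at about 22% in these data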
Target sequence (Q00G26 whole entry, looked up): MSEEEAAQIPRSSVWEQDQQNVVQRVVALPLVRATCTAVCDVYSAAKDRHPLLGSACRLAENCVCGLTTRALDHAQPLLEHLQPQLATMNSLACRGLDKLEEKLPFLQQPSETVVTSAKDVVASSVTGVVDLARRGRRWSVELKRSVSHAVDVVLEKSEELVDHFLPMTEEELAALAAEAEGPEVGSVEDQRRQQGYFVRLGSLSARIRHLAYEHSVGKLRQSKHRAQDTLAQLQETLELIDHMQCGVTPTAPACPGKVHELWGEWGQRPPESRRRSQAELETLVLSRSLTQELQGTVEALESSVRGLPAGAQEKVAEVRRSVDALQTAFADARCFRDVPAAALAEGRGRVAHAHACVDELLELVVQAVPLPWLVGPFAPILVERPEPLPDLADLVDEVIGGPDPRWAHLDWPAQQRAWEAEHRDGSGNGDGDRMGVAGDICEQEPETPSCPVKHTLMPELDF
Target sequence (Q8WTS1 whole entry, looked up): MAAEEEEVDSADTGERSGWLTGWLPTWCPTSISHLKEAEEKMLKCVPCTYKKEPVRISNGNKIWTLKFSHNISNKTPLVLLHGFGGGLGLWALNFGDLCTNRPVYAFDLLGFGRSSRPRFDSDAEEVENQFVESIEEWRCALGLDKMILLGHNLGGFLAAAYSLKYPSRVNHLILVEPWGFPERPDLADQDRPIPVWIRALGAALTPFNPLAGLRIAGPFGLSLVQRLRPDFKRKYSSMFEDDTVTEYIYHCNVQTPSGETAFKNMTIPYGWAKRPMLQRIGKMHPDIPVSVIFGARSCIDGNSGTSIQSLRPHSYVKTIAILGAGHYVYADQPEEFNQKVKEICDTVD
EWS-Fli block: inhibitors of EWS/Fli oncoprotein transcriptional activity | A673 NR0B1-luciferase reporter, viability-normalised | inhibition, % at 12.6 µM | 350,000 tested, 0.67% active;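 active means mean inhibition of at least 50% after viability correction, with every replicate also passing that limit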;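 further: firefly luciferase signal divided by Alamar Blue viability fluorescence both relative to DMSO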
Peg3 prom inh: inhibitors of Peg3 promoter | HeLa PEG-Prom luciferase reporter, luminescence, overnight | inhibition, % at 20 µM | 360,000 tested, 1.7% active | AID 588405;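 active means inhibition of at least 50% at 20 µM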
Of the large screens only hits and unclear results are named; the others gave an inactive call.

O=C(COc1ccc(Br)cc1Cl)NC(=S)Nc1ccccn1	none (no result: EWS-Fli block)
C[C@H](CO)N1C[C@H](C)[C@H](CN(C)C(=O)Nc2cc(F)ccc2F)Oc2cc(C#CC3CC3)ccc2S1(=O)=O	none (no result: Shn3 3UTR inh, PAX8 inh HTS, TRPM1 prom inh, ABHD5-PLIN5 inh, Peg3 prom inh)
CCCN(CCC)S(=O)(=O)c1ccc(N2CCCC2=O)c([N+](=O)[O-])c1	none
O=C(N/N=C\C=C\c1ccco1)C1COc2ccccc2O1 (stereo not given)	ABHD5-PLIN5 inh 23
CCN1/C(=C/c2sc(-c3ccccc3C)c[n+]2C)Sc2ccccc21	Shn3 3UTR inh 90.2, PAX8 inh HTS 98.1, TRPM1 prom inh 86.0, EWS-Fli block 65.4
N#Cc1cccc(-c2ccc3c(c2)[C@H]2[C@H](CCN2C(=O)C2CCCCC2)[C@H](CO)N3)c1	PAX8 inh HTS 66 (no result: Shn3 3UTR inh, TRPM1 prom inh, ABHD5-PLIN5 inh, Peg3 prom inh)
CCCCCOP(=O)(c1ccccc1)c1ccccc1	PAX8 inh HTS 95
CC(C)NC(=O)N[C@@H]1CC[C@@H](CC(=O)NCCCN(C)C)O[C@H]1CO	none (no result: Shn3 3UTR inh, TRPM1 prom inh, ABHD5-PLIN5 inh, Peg3 prom inh)
C[C@@H]1CN([C@H](C)CO)C(=O)c2cc(NC(=O)Nc3ccc(C(F)(F)F)cc3)ccc2O[C@@H](C)CCCCO[C@@H]1CN(C)Cc1ccc(Cl)c(Cl)c1	PAX8 inh HTS 86 (no result: Shn3 3UTR inh, TRPM1 prom inh, ABHD5-PLIN5 inh, Peg3 prom inh)
CCN(CC)CCNC(=O)CCc1c(C)nc2c(c(C)nn2-c2ccc(C)c(C)c2)c1C	Peg3 prom inh 82.1
COc1cc2cnc(-c3ccccc3)c(-c3ccc(C(F)(F)F)cc3)c2cc1OC	Peg3 prom inh 64
O=C(Nc1ccc2nc(-c3ccc4nc[nH]c4c3)[nH]c2c1)c1cccs1	PAX8 inh HTS 68 (no result: EWS-Fli block)
O=C1c2cccc3c(O)ccc(c23)C(=O)N1c1ccc(Cl)cc1	PAX8 inh HTS 101.7
CO[C@H]1CN(C)C(=O)c2ccc(NC(=O)C3CCCC3)cc2OC[C@H](C)N(CC2CC2)C[C@H]1C	none (no result: Shn3 3UTR inh, TRPM1 prom inh, ABHD5-PLIN5 inh, Peg3 prom inh)
CCCCN(C)C(=O)c1ccc(Nc2nc(C(N)Cc3ccc(C(F)(F)F)cc3)cs2)nc1 (stereo not given)	Peg3 prom inh 96 (no result: TRPM1 prom inh)
COc1cc(C(=O)Oc2c(OC)cc(C(=S)N3CCOCC3)cc2OC)cc(OC)c1OC	none
COc1ccccc1CN1C[C@@H](C)[C@H](OC)CN(C)C(=O)c2cc(NC(C)=O)ccc2OC[C@@H]1C	none (no result: Shn3 3UTR inh, TRPM1 prom inh, ABHD5-PLIN5 inh, Peg3 prom inh)
O=c1[nH]cnc2c1ncn2[C@@H]1O[C@H](CO)[C@@H](O)[C@H]1O	none
C[C@@H]1CN([C@H](C)CO)C(=O)c2cc(NC(=O)Nc3ccc(C(F)(F)F)cc3)ccc2O[C@@H](C)CCCCO[C@@H]1CN(C)Cc1ccncc1	PAX8 inh HTS 93.2 (no result: Shn3 3UTR inh, TRPM1 prom inh, ABHD5-PLIN5 inh, Peg3 prom inh)
C[C@H](CO)N1C[C@H](C)[C@@H](CN(C)C(=O)Nc2ccccc2)OCCCC[C@H](C)Oc2ccc(NC(=O)Cc3ccccc3)cc2C1=O	none (no result: Shn3 3UTR inh, TRPM1 prom inh, ABHD5-PLIN5 inh, Peg3 prom inh)
O=C(NC(c1ccccc1)c1ccsc1)C1CCN(CCOc2ccc(Cl)cc2Cl)CC1 (stereo not given)	Peg3 prom inh 54 (no result: TRPM1 prom inh)
CCCC(=O)NC(c1ccco1)c1cc(Cl)c2cccnc2c1O (stereo not given)	Peg3 prom inh 69 (no result: PAX8 inh HTS, EWS-Fli block)
CNC[C@H]1Oc2c(NS(=O)(=O)c3cn(C)cn3)cccc2C(=O)N([C@H](C)CO)C[C@H]1C	none (no result: Shn3 3UTR inh, TRPM1 prom inh, ABHD5-PLIN5 inh, Peg3 prom inh)
COc1ccc(S(=O)(=O)Nc2ccc3c(c2)C(=O)N([C@@H](C)CO)C[C@@H](C)[C@H](CN(C)S(=O)(=O)c2cn(C)cn2)OCCCC[C@H](C)O3)cc1	none (no result: Shn3 3UTR inh, TRPM1 prom inh, ABHD5-PLIN5 inh, Peg3 prom inh)
COc1cccc(S(=O)(=O)N(C)C[C@H]2OCc3ccccc3-c3c(n(C)c4ccccc34)C(=O)N([C@@H](C)CO)C[C@H]2C)c1	PAX8 inh HTS 86 (no result: Shn3 3UTR inh, TRPM1 prom inh, ABHD5-PLIN5 inh, Peg3 prom inh)
C=CCn1c(=O)c2ccccc2n2c(SC(C)C(N)=O)nnc12 (stereo not given)	none

Bioassay records (PubChem)
